Compound activity as filed in PubChem.
CSC inhib: cancer stem cell inhibition | cancer stem cell-like cells viability, luminescence | inhibition, % at 7.5 µM | 300,000 compounds, 1.1% hits; in the data active = inhibition above about 75%; inconclusive = no clear call, values can overlap the other calls; tested in HMLE shEcad cells
SKKanGAS inh: SKKanGAS growth inhibition. 300,000 compounds, 1.3% hits. S. pyogenes SKKanGAS, kanamycin growth, BacTiter-Glo, 6 h. inhibition, % at 7.5 µM;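 active = mean replicate score, as percent of positive control median, at least 50; inconclusive = mean below 50 but one replicate at or above 50; inactive = mean and every replicate below 50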;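 note: strain carries kanamycin resistance gene driven by streptokinase promoter and grows in 40 µg/ml kanamycin; loss of luminescence reflects streptokinase promoter inhibition or plain growth inhibition; 0% = median of DMSO wells and 100% = positive control at its reference dose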
Calb FLC: affects C. albicans growth with fluconazole | C. albicans CaCi-2 (fluconazole-resistant clinical isolate) + fluconazole, Alamar Blue growth, 48 h | growth inhibition, % (concentration not given with the values) | 300,000 compounds, 0.57% hits | AID 1979;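 active = growth inhibition above about 58% in most replicates, limit read from the data, passing the limit was not always enough; inconclusive = exactly half the replicates above a set limit; inactive = most replicates below a set limit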;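 note: all wells also contain fluconazole at 8 µg/ml as a sub-toxic cotreatment; 0% = median of DMSO wells and 100% = median of geldanamycin control wells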
MPTP inh: blocks calcium-induced mitochondrial swelling; isolated mouse mitochondria, Ca2+ swelling absorbance, 30 min; inhibition, % at 10 µM; 360,000 compounds, 1.4% hits; AID 602449;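 active = inhibition of 50% or more, scaled per plate between neutral and stimulator controls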;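 note: 0% = DMSO wells given calcium and 100% = 1 mM EGTA wells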
Beta cell apopt: blocks beta cell apoptosis; INS-1E cytokine-induced death, ATP luminescence, 48 h; percent of positive-control rescue, neutral wells zero; protection from apoptosis, % (no concentration beside the values); 300,000 compounds, 0.8% hits; AID 435005;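 active = Every replicate reaches about 75%, or at least half do and their mean reaches it too, limit read from the data; inconclusive = At least half of replicates reach the limit but their mean does not; inactive = Under half of replicates reach the limit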;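 note: 0% = cytokine-treated negative control wells and 100% = positive control rescue; higher means more ATP so stronger rescue from cytokine killing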
Mdm2-MdmX inh: inhibitors of human Mdm2/MdmX interaction. O15151+Q00987. SaOS-2 split-luciferase Mdm2/MdmX complementation, luminescence. inhibition, % at 8 µM. 330,000 compounds, 3% hits. AID 485346;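 active = inhibition of at least 50% at 8 µM in the primary screen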
Target sequence (O15151 whole entry, looked up): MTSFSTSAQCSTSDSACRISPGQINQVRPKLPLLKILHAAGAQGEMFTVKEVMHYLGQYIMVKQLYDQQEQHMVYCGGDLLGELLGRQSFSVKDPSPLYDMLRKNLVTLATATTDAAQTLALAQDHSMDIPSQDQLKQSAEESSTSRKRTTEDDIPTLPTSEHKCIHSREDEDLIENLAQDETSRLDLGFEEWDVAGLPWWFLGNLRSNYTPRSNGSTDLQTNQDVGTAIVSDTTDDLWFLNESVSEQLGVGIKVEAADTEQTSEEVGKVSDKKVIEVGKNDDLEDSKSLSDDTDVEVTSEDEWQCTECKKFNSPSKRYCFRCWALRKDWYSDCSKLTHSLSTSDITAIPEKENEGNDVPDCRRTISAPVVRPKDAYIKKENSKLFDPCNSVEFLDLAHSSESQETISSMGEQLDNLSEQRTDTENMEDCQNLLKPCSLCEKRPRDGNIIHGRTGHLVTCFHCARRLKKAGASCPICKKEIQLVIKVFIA
Target sequence (Q00987 whole entry, looked up): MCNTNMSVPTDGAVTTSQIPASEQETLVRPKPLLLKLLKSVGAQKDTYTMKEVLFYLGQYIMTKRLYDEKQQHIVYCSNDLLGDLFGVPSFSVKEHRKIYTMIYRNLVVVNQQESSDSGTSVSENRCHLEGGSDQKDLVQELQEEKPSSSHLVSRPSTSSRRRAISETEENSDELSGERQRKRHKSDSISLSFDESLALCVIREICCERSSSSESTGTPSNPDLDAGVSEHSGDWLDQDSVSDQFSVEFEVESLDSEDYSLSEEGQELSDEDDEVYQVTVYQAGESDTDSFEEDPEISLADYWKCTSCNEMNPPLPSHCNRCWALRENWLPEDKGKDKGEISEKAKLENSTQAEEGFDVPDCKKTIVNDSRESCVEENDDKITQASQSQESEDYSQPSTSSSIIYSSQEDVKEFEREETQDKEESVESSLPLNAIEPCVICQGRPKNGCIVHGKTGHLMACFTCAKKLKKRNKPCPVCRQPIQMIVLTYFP
Mdm2 MdmX conf: human Mdm2/MdmX binding inhibition, confirmed | inhibition, % at 8 µM | 10,000 compounds, 55% hits | shares compounds with Mdm2-MdmX inh | luminescent assay; in the data active = inhibition above about 40%
FLuc counter: counter-screen for Mdm2/MdmX inhibitors: full-length luciferase | shares compounds with Mdm2-MdmX inh | inhibition, % at 8 µM | AID 504607 | SaOS-2 full-length luciferase counterscreen, luminescence | 6,200 compounds, 77% hits;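 active = mean inhibition at 8 µM reaching about 37%, which flags the compound as non-specific, limit read from the data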;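 note: p53-null SaOS-2 cells with luciferase driven by a doxycycline-inducible promoter; compound on cells about two nights before reading with doxycycline added after day one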
MPTP counter: membrane potential counter-screen of mitochondrial pore inhibitors | shares compounds with MPTP inh | isolated mitochondria, Rhodamine 123 fluorescence | inhibition, % at 10 µM | 5,000 compounds, 78% hits; in the data active = inhibition above about 22%;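 note: 0% = DMSO vehicle and 100% = positive control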
MPTP swell DR: MPTP inhibition, dose response swelling confirmation | AID 651561 | shares compounds with MPTP inh | IC50, µM | 780 compounds, 58% hits | isolated mitochondria swelling, absorbance; in the data active = IC50 below about 20 µM
MPTP cs DR: active in counter-screen for permeability transition pore inhibitors | shares compounds with MPTP inh | isolated mitochondria counterscreen, fluorescence read-out | AID 651564 | IC50, µM | 780 compounds, 49% hits; in the data active = IC50 below about 80 µM
Starred values were filed as active, the others as inactive; ? = inconclusive; . = not tested or not shown; ! = a repeat was not active. Compounds with a hit are over-represented: about 5.4% of the library has one in this group of screens.

SMILES	CSC inhib	SKKanGAS inh	Calb FLC	MPTP inh	Beta cell apopt	Mdm2-MdmX inh	Mdm2 MdmX conf	MPTP counter	others
C=CCSc1nc(C)cc2c1C(=O)OC2	-2	-3	-4	0	-6	-6	.	.
CCCN(CC(=O)Nc1cc(Cl)cc(Cl)c1)CC(=O)Nc1ccc(F)c(F)c1F	.	82*	1	57*	-9	52*	15	59*
CCN1CNC(=S)N(c2ccccc2C)C1	-4	-8	-2	0	-8	1	.	.
CC(=O)c1ccc(NC(=O)Nc2ccc3c(c2)N(C)C(=O)CS3)cc1	-2	18	-10	96*	-6	69*	35	77*
Cc1cc(=O)[nH]c(SCC(=O)Nc2ccc(F)cc2)c1C#N	-11	23	21	6	-1	11	.	.
Cc1cccc(-n2c(C)cc(C)c(C#N)c2=O)c1	-6	2	-9	0	8	12	.	.
O=C(c1ccccc1)c1cc([N+](=O)[O-])ccc1N1CCOCC1	.	0	-6	0	.	34	.	.
CCCCc1ccc(C2C3=C(CC(C)(C)CC3=O)NC3=C2C(=O)c2ccccc23)cc1 (configuration not stated)	26	40	-1	71*	-2	55*	23	53*
Clc1cccc(Nc2ncnc3ccc(Br)cc23)c1	58	-1	17	91*	19	74*	43*	74*	FLuc counter=36
CC(=O)Nc1cccc(C(=O)/C=C/c2ccc(N(C)C)cc2)c1	6	-4	2	-9	10	-19	.	.
O=C(Nc1ncc(S(=O)(=O)c2ccc([N+](=O)[O-])cc2)s1)c1ccc2ccccc2c1	?	14	-12	94*	26	71*	32	31*
O=C(Nc1nc2ccccc2s1)C1CCN(S(=O)(=O)c2cc([N+](=O)[O-])ccc2Cl)CC1	?	25	12	95*	81*	96*	87*	77*	FLuc counter=38*
Cc1cc(Nc2ccccc2)nc(NCc2ccccc2)n1	34	-2	97*	90*	101*	53*	37	92*	FLuc counter=59*
COC(=O)Cc1cc(=O)n2[nH]c(C)nc2n1	1	-3	3	-1	-7	13	.	.
O=[N+]([O-])c1cc(C(F)(F)F)cc([N+](=O)[O-])c1NCCNC(=S)Nc1ccc(Cl)c(Cl)c1	107*	102*	0	76*	.	90*	46*	69*	FLuc counter=55*
CN=C1c2c(-c3ccccc3)c3cc(OC)ccc3n2CCN1C	-6	6	-20	68*	-4	51*	21	-5	MPTP swell DR=10*;MPTP cs DR=>80
Cc1ccccc1-c1cc(C(=O)Nc2sc(C(=O)OC(C)C)c(C)c2C#N)c2ccccc2n1	111*	59*	38	91*	52	72*	95*	79*	FLuc counter=24
CCOC(=O)c1[nH]c2ccccc2c1NC(=O)c1ccc2c(c1)OCO2	-10	-8	-8	0	4	-1	.	.
CCCNC(=O)c1ccc2c(=O)c(O)c(C)[nH]c2c1	-5	-2	-3	0	-4	0	.	.
CCN(CC)C(=O)Cn1c(=O)n(-c2ccc(CC(=O)NCc3ccccc3)cc2)c(=O)c2sccc21	-18	-8	0	1	-7	5	.	.
CSc1ccc2c(c1)C(N1CCN(C)CC1)Cc1ccccc1S2 (configuration not stated)	?	11	55	104*!	-4	69*	29	-17
C[C@@H](C(=O)N1CCN(C(=O)OC(C)(C)C)CC1)n1cc(CCC(=O)O)nn1	-24	-6	-3	0	-4	0	.	.
O=C(O)CSc1nnc(-c2ccc3c(c2)OCO3)o1	7	2	9	0	-5	18	.	.
